Growth data for 12 compounds are collected here from PubChem BioAssay (NCI).

This is part of a sample that, as a whole, favours compounds with a hit. Of some 83,000 tested, about 20% had one in any assay.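 How to read the values: 0–100, growth inhibition (40 = 60% inhibited); 0, no net growth; -100 to 0, cell death (-40 = 40% of starting cells died; -100 = all dead).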 Unmarked numbers belong to inactive results. The source made the active and inactive calls. How the source made its calls: active means growth percent below 10; inactive means the rest.

Test systems include NCI-H23 lung; NCI-H226 lung; NCI-H322M lung; HOP-62 NSCLC; NCI-H460 lung; HOP-92 NSCLC; NCI-H522 lung; A549/ATCC NSCLC; 786-0 renal; COLO 205 colon.
Assay in all cases: NCI-60 one-dose screen, 48 h (100 = growth as untreated, 0 = no growth, -100 = all killed)
Holding throughout (details): 10 µM unless noted

Regarding `O=C1C(=O)N(CCCCn2cc(CO)nn2)c2ccccc21`, the growth is 98.2% in the experiment on NCI-H23 lung; 97.4% with NCI-H226 lung; 108% with NCI-H322M lung; 96.3% with HOP-62 NSCLC; 101% in the experiment with NCI-H460 lung; 106% in the experiment on HOP-92 NSCLC. For the same compound, the growth was 90.1% with NCI-H522 lung, 104% with A549/ATCC NSCLC, 99.9% in the experiment on 786-0 renal and 111% in the experiment with COLO 205 colon.

In the case of `CC(=O)O[C@H]1CC[C@]2(C)[C@H]3CC[C@@H]4[C@H]5[C@H](C(C)C)CC[C@]5(C(=O)OCC(CO)(CO)N=C(N)N)CC[C@@]4(C)[C@]3(C)CC[C@H]2C1(C)C`, the growth in the experiment with NCI-H23 lung is 77.7%; with NCI-H226 lung, 91.4%; with NCI-H322M lung it was 70.2%; in the experiment with HOP-62 NSCLC, 86.1%; in the experiment with NCI-H460 lung it was -32.4% (active); in the experiment with HOP-92 NSCLC, 32%. For the same compound, the growth with NCI-H522 lung was -69.6% (active); in the experiment on A549/ATCC NSCLC, 54.6%; in the experiment on 786-0 renal, 74.3%; in the experiment with COLO 205 colon, -89.9% (active).

Take `COCCCN=C(N)c1ccc(NC(=O)c2ccc(C(=O)Nc3ccc(C(N)=NCCCOC)cc3)cc2)cc1`: the growth in the experiment on NCI-H23 lung is 82.1%; in the experiment on NCI-H226 lung, 90.7%; with NCI-H322M lung, 90.5%; in the experiment with HOP-62 NSCLC, 81.6%; in the experiment on NCI-H460 lung it was 102%; in the experiment with HOP-92 NSCLC it was 134%. For the same compound, the growth with NCI-H522 lung is 97.5%; in the experiment with A549/ATCC NSCLC, 106%; in the experiment on 786-0 renal, 87.7%; with COLO 205 colon, 105%.

Turning to `CC(C)Oc1nc2c(c(=O)n(C)c(=O)n2C)n1C`, the growth in the experiment with NCI-H23 lung is 96%; in the experiment on NCI-H226 lung, 97.1%; with NCI-H322M lung, 94.4%; in the experiment on HOP-62 NSCLC, 92.5%; in the experiment with NCI-H460 lung, 105%; in the experiment on HOP-92 NSCLC, 102%. In addition, the growth in the experiment on NCI-H522 lung is 80.9%; with A549/ATCC NSCLC it was 84.7%; in the experiment with 786-0 renal, 104%; with COLO 205 colon it was 102%.

Consider `CSc1[nH]c2ncnc(N)c2c1C#N`, for which the growth with NCI-H23 lung was 91.4%; in the experiment on NCI-H226 lung, 73.6%; with NCI-H322M lung, 82.9%; in the experiment on HOP-62 NSCLC, 94.9%; in the experiment with NCI-H460 lung, 99.6%; in the experiment with HOP-92 NSCLC, 118%. For the same compound, the growth in the experiment with NCI-H522 lung was 82.6%; with A549/ATCC NSCLC it was 101%; with 786-0 renal, 99.7%; in the experiment on COLO 205 colon, 117%.

With `O=[N+]([O-])c1cccc(-c2nc3sccn3c2-c2ccnc(NCCCNS(=O)(=O)c3cccc(F)c3)n2)c1`, the growth was -9.68% (active) with NCI-H23 lung; -5.67% (active) in the experiment on NCI-H226 lung; 45.2% in the experiment on NCI-H322M lung; 13.1% with HOP-62 NSCLC; 16.3% with NCI-H460 lung; 46.3% in the experiment on HOP-92 NSCLC. Further, the growth was -8.69% (active) in the experiment with NCI-H522 lung, 7.27% (active) in the experiment with A549/ATCC NSCLC, 43.4% with 786-0 renal and -2.26% (active) in the experiment on COLO 205 colon.

As for `COc1ccc(C(=O)c2sc3nc(-c4ccccc4OC)ccc3c2N)cc1OC`, the growth with NCI-H23 lung is 63.2%; in the experiment with NCI-H226 lung, 63%; in the experiment on NCI-H322M lung, 87.2%; in the experiment with HOP-62 NSCLC, 95.3%; with NCI-H460 lung it was 51.7%; in the experiment with HOP-92 NSCLC, 56.4%. Besides, the growth is 50.3% in the experiment on NCI-H522 lung, 64.6% in the experiment with A549/ATCC NSCLC, 64.1% in the experiment on 786-0 renal and 102% with COLO 205 colon.

For `CNc1nc(C)c(-c2nc(Nc3cccc(S(N)(=O)=O)c3)ncc2F)s1`, the growth is -18.8% (active) with NCI-H23 lung; 7.23% (active) with NCI-H226 lung; 3.99% (active) in the experiment with NCI-H322M lung; 3.17% (active) with HOP-62 NSCLC; 4.4% (active) in the experiment on NCI-H460 lung; 38.2% in the experiment with HOP-92 NSCLC. The growth was -11.7% (active) with NCI-H522 lung, 3.85% (active) with A549/ATCC NSCLC, 2.98% (active) with 786-0 renal and -66.1% (active) with COLO 205 colon.

`CCOC(=O)c1cnc2cc(Cl)c(F)cc2c1Nc1cccc(NS(C)(=O)=O)c1`: the growth is 80.8% with NCI-H23 lung; 96.4% in the experiment on NCI-H226 lung; 96.3% in the experiment with NCI-H322M lung; 95.9% with HOP-62 NSCLC; 110% in the experiment on NCI-H460 lung; 67.6% in the experiment on HOP-92 NSCLC. Also, the growth is 93% with NCI-H522 lung, 112% in the experiment on A549/ATCC NSCLC, 95.6% in the experiment with 786-0 renal and 124% in the experiment on COLO 205 colon.

Regarding `CC(=O)Oc1cc2cnc3c4cc(OC(C)=O)c(OC(C)=O)cc4ccc3c2cc1OC(C)=O`, the growth was 25.4% in the experiment with NCI-H23 lung; 36.4% with NCI-H226 lung; 5.6% (active) in the experiment on NCI-H322M lung; 28.7% with HOP-62 NSCLC; 9.99% (active) with NCI-H460 lung; 18.6% in the experiment with HOP-92 NSCLC. The growth in the experiment on NCI-H522 lung is -28.8% (active); in the experiment on A549/ATCC NSCLC, 25.5%; in the experiment with 786-0 renal, 18.9%; in the experiment with COLO 205 colon it was 78%.

`CCN(CC)CCCC(C)NCCCNc1cccc2cccnc12` (stereo not given): the growth with NCI-H23 lung was 92.8%; with NCI-H226 lung, 93.5%; in the experiment on NCI-H322M lung it was 79.1%; in the experiment with HOP-62 NSCLC, 82.6%; in the experiment with NCI-H460 lung, 101%; in the experiment with HOP-92 NSCLC, 92.5%. Moreover, the growth is 103% in the experiment with NCI-H522 lung, 106% in the experiment on A549/ATCC NSCLC, 109% in the experiment with 786-0 renal and 91.7% in the experiment on COLO 205 colon.

On to `CCN(CC)C12CCCCC1(C)C(C#N)(C#N)C(C#N)=C(N)O2` (stereo not given), for which the growth in the experiment with NCI-H23 lung was 101%; in the experiment with NCI-H226 lung, 95.6%; in the experiment with NCI-H322M lung it was 91.3%; with HOP-62 NSCLC it was 98.8%; in the experiment with NCI-H460 lung, 114%; in the experiment with HOP-92 NSCLC it was 83.8%. Moreover, the growth in the experiment with NCI-H522 lung was 105%; in the experiment with A549/ATCC NSCLC, 106%; in the experiment on 786-0 renal it was 108%; in the experiment with COLO 205 colon, 140%.
